High-throughput results deposited in PubChem by National Center for Advancing Translational Sciences (NCATS).
Abeta yeast res: compounds reversing amyloid beta toxicity in yeast. yeast expressing A-beta42, growth rescue, OD600, 48 h; response scale: 0% DMSO, 100% iron-clioquinol control. Potency, µM (titrated, usually from 46.1 µM), most hits filed as activators. 410,000 compounds, 0.063% hits; further: nearly all actives have a fitted effect of over 55% in size
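Growth rescue measured by 600 nm absorbance after 48 h yeast culture at 30 C with compound. Values normalized between DMSO and an equimolar ferric chloride plus clioquinol control.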
aSyn rescue: inhibitors of alpha-synuclein toxicity in yeast | Yeast expressing alpha-synuclein, growth rescue, BacTiter-Glo, 24 h | Potency, µM (titrated, usually from 46.1 µM), without a hit: top-dose growth rescue (activation), hits mostly activators | 370,000 compounds, 0.14% hits | AID 652106; further: % of control where 0% means no effect; nearly all actives have a fitted effect of over 65% in size
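Readout is rescue of growth in alpha-synuclein-expressing yeast, so inhibitors of toxicity appear as activators. Growth after 24 hr at 30 deg C in galactose medium is quantified by luminescence.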
TDP-43 yeast inh: inhibitors of TDP-43 toxicity in yeast; 410,000 compounds, 1.8% hits; TDP-43 expressing yeast growth rescue, BacTiter-Glo, 24 h; Potency, µM (series often up to 46.1 µM), inactives show top-dose growth rescue (activation), usual class: activators; further: % of control where 0% means no effect; nearly all actives have a fitted effect of over 50% in size
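Cell-based yeast growth screen: TDP-43 expression induced in galactose, inoculum OD600=0.02 after raffinose pregrowth to mid-log. Read-out BacTiter-Glo luminescence at 24 hr, 30 deg C; inhibition of toxicity seen as signal increase.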
FUS yeast rescue: suppressors of FUS proteinopathy in yeast; S. cerevisiae FUS-expressing, growth rescue, OD600, 24 h; Potency, µM (highest dose often 76.6 µM), actives largely listed as activators; 390,000 compounds, 0.24% hits;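 further: plate controls were DMSO vehicle for no effect and reference control for full effect; nearly all actives have a fitted effect of over 55% in size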
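Absorbance at 600 nm, taken 24hr after compound addition, measured rescue of FUS-yeast growth at 30C. Induction used 2% galactose with seeding at OD 0.005. Controls: CP55940 from 92uM final, DMSO only.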
Mm-Cpn inhibitor: blocks the Methanococcus maripaludis chaperonin Mm-Cpn; AID 504842; 330,000 compounds, 0.031% hits; Potency, µM (highest dose often 76.9 µM), without a hit: top-dose activity, negative = inhibition, usual class: inhibitors; purified Mm-Cpn ATPase, ADP Transcreener TR-FRET; further: on the % scale 0 is the no-effect control and ±100 the full control effect; nearly all actives have a fitted effect of over 80% in size
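Compound-treated chaperonin, 25 nM final, turns over 10 uM ATP at 37°C for 30 min following a 10 min preincubation; ADP generated competes with ADP-d2 for Eu-cryptate antibody, lowering FRET.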
ClpP mod: qHTS Assay for Activators of ClpP; ATP-dependent Clp protease proteolytic subunit (Bacillus subtilis (strain 168)), P80244; purified B. subtilis ClpP, FRET peptide cleavage, 20 min; Potency, µM (doses to about 57.5 µM), without a hit: top-dose activity change, negative = active; AID 651965, 2013; 340,000 compounds, 1.9% hits; active means well fitted falling curve with a large enough effect; inconclusive means small, poorly fitted or top-dose-only effect; inactive means no such curve, though single readings can be large or run the other way; further: the source files actives as falling curves though it sought activators and does not explain the sign; nearly all actives have a fitted effect of over 65% in size
Target sequence (P80244 whole entry, looked up): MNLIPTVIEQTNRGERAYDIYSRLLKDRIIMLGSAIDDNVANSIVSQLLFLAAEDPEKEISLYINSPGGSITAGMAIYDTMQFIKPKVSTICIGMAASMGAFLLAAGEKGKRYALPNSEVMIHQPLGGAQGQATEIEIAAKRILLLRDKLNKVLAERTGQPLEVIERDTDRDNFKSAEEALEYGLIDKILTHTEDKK
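FRET quenching reversal measured ClpP activation: 10 microg/mL B. subtilis ClpP at pH 8 with the FRET-FV decapeptide, read at 430 nm after 320 nm excitation. The 20-min minus 0-min signal was scaled between DMSO/no-enzyme wells and ADEP (5.8 microM final).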
Numbers without * were called inactive; i = inactive; ? = inconclusive; . = no result given; [ ] = another dose, or the depositor's remark. Compounds with a hit are over-represented: about 3.6% of the library has one in this group of screens. Unless noted, the call rests on the fitted dose curve; in most records, active means well fitted curve in the direction sought with a large enough effect; inconclusive means small, poorly fitted or top-dose-only effect, or another doubt; inactive means no such curve, though single readings can be large; an effect the other way counts as inactive or inconclusive. Potency means the concentration at half of the fitted maximal effect.

SMILES	Abeta yeast res	aSyn rescue	TDP-43 yeast inh	FUS yeast rescue	Mm-Cpn inhibitor	ClpP mod
COc1cc(O)cc(O)c1C(=O)/C=C/c1ccccc1	i	12%	12%	i	.	0%
Cc1ccc(S(=O)(=O)c2nnn3c2nc(NC2CCCCCC2)c2sccc23)cc1C	i	.	12%	i	.	-19%
Cc1ccccc1Cn1c(C)c(C(=O)N(C)Cc2ccc(F)cc2)sc1=O	i	15%	12%	i	.	-1%
CC(=O)Oc1ccc2c(C)cc(=O)oc2c1	i	3%	-2%	i	-6%	546%
N#Cc1ccc(-c2ccc(F)cc2)nc1Oc1ccc(Cl)c(Cl)c1	i	2%	4%	i	2%	40µM*
CCCCN(CC)S(=O)(=O)c1ccc(C(=O)Nc2nnc(CSC)o2)cc1	i	32µM*	?	i	2%	-1%
Cc1cc(N)ccc1N1CCCC1	i	-7%	-8%	.	0%	-2%
CCc1ccc(-n2c(SCC(=O)NC(C)CC)nc3n[nH]c(C)c3c2=N)cc1 (centres undefined)	i	.	-9%	i	.	8%
CC1=CC(C)(C)NC(=S)N1c1ccc2ccccc2c1	?	6%	0%	i	-3%	0%
COc1cccc2cc(C(=O)N3CCCCC3C)c(=O)oc12 (centres undefined)	i	0%	-8%	i	0%	4%
O=Cc1ccc(I)cc1	.	.	.	.	.	0%
C=C(C)n1c(=O)n(Cc2ccccc2C)c2ccccc21	i	0%	11µM*	i	-1%	-1%
CCOc1ccc2[nH]c(=O)c(CN(Cc3ccco3)Cc3nnnn3Cc3ccccc3)cc2c1	i	8%	-18%	i	-26%	?
N#CCC(=O)Nc1ccc(C(=O)OCC(=O)c2ccc3c(c2)OCO3)cc1	i	-5%	-12%	i	45µM*	.
CC(C)(C)CC(C)(C)N=C1Nc2ccc(Cl)cc2NC12C[C@H]1CCC(=O)N3CC[C@@H](C2)[C@@H]13 (some centres undefined)	.	.	.	.	.	2%
CCOC(=O)C1=CCN(S(=O)(=O)c2ccccc2F)C1c1ccc(C)cc1 (centres undefined)	i	2%	0%	i	.	-3%
CC(=O)Oc1ccc2c(=O)oc(-c3ccccc3C)nc2c1	i	-1%	14µM*	i	1%	2%
O=C(Cn1c(=O)oc2cc(S(=O)(=O)N3CCCC3)ccc21)NCc1ccc(Cl)cc1	i	-8%	-12%	i	.	-3%
C#CCOc1c(Cl)cc(/C=C2/C(=O)ON=C2C)cc1OC	i	-9%	16µM*	i	0%	0%
Cc1cc(S(=O)(=O)Nc2ccc(C(=O)O)cc2)c(C)c(S(=O)(=O)c2ccc(Cl)cc2)c1	i	.	?	i	.	-4%
Cc1cc(=O)oc2cc(OCc3ccc(S(=O)(=O)N4CCOCC4)cc3)ccc12	i	-4%	-22%	?	0%	3.2µM*
c1ccc(-c2ccc(-c3nc(-c4ccccn4)no3)cc2)cc1	i	-31%	-12%	i	1%	25µM*
CCOCCCNC(=O)c1ccc(-n2c(-c3ccccc3)cc3c2CCCC3)cc1	i	.	5%	i	.	-16%
Cc1cccc(OCCCC(=O)NNC(=O)c2ccccn2)c1	?	?	22µM*	i	0%	0%
CCOc1ccc2cc(C#N)c(SCC(=O)OCc3ccccc3)nc2c1	.	1%	.	.	.	4%
SMILES	Abeta yeast res	aSyn rescue	TDP-43 yeast inh	FUS yeast rescue	Mm-Cpn inhibitor	ClpP mod
N=c1c(C(=O)NCc2ccc(F)cc2)cc2c(=O)n3ccccc3nc2n1Cc1cccnc1	i	-1%	-15%	.	1%	7.1µM*
COc1ccc(-c2nc(-c3ccccc3)c(-c3ccc(O)cc3)[nH]2)cc1	i	.	7%	i	.	5µM*
N#C/C(=C(/O)COC(=O)Cc1c[nH]c2ccccc12)c1nc2ccccc2[nH]1	?	0%	0%	35µM*	1%	-8%
O=S(=O)(Nc1cccc2ccccc12)N1CCCC1	i	-4%	-10%	i	-2%	28µM*
Cc1ccc(CN(Cc2ccco2)c2cnc(S(C)(=O)=O)nc2C(=O)Nc2ccc(Br)cc2)o1	i	.	-18%	i	.	-10%
O=S(=O)(Nc1cccnc1)c1cccc2ccccc12	.	3%	.	.	.	.
COc1cccc2c(Cl)c(CC=C(Cl)Cl)c(C)nc12	i	-18%	11µM*	i	-1%	10µM*
O/N=C/c1ccnc(SCc2ccccc2)n1	i	-6%	11µM*	i	0%	1%
CC1(C)Cc2c(c(N3CCOCC3)nc3sc(C#N)c(N)c23)CS1	i	1%	10%	i	.	28µM*
NNC(=S)Nc1ccc(OC(F)(F)F)cc1	11µM*	0%	3%	i	3%	.
COc1ccc(NC(=O)C2CCCN(C(=O)c3cnn(-c4ccccc4)c3-n3cccc3)C2)cc1 (centres undefined)	i	.	18%	?	.	-2%
Oc1ccccc1C1NN=C(c2ccccc2)S1 (centres undefined)	i	-15%	18%	i	1%	7.1µM*
O=C1CN(C(=O)c2cccc(Br)c2)C(c2ccccc2)c2cc(Cl)ccc2N1 (centres undefined)	i	.	-3%	i	.	1%
Cc1nc2ccc(NC(=O)N3CCCCC3)cc2nc1C	i	1%	-6%	i	-3%	14µM*
CCCc1cc(=O)oc2cc(OCc3ccc(C(=O)O)cc3)ccc12	i	3%	2.5µM*	i	-2%	-2%
O=c1c2oc3ccccc3c2ncn1Cc1ccc(Br)cc1	i	.	-8%[9.22 µM]	i	.	-8%
O=C(NCc1cccnc1)c1nn(-c2ccc(F)cc2)nc1CO	i	.	-4%	i	.	25µM*
CCCC1C(C(=O)OCC)=C(C)NC(C)=C1C(=O)OCC	i	1%	24%	i	2%	20µM*
Cc1ccc2occ(CC(=O)N3CCN(c4cccc(Cl)c4)CC3)c2c1	?	.	?	?	.	-3%
COc1ccc(CSc2ccc(-c3nc4ccccn4c3NCc3ccccc3)cc2OC)cc1	i	-33%	35µM*	?	-4%	4%
